Screens from PubChem BioAssay.
In the library only some 32% were active in any assay of this set; here they are far more common.
PostGolgi yeast – phenotypic screen on post-Golgi transport, primary screen; post-Golgi transport phenotypic cell assay; inhibition, % at 10 µM; hit rate 0.9% among 98,000;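 note: yeast cells grown in 1536-well plates; yeast grown about 18 h at 30C before absorbance read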
CYP2C9 inh – blockers of cytochrome P450 2C9 activity – biochemical, luminescence, ADME assay, primary screen | hit rate 20% among 96,000 | P11712 | inhibition, % at 5 µM | AID 777, 2007 | CYP2C9 Supersomes, luciferin-H conversion;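 active = blocking of liver enzyme CYP2C9 beyond about 50% at 5 µM, limit read from the data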
CYP2C19 inhib – blockers of cytochrome P450 2C19 activity – biochemical, luminescence, ADME assay, primary screen; P33261; AID 778, 2007; hit rate 21% among 96,000; CYP2C19 Supersomes, luciferin-H EGE luminescence, 30 min; inhibition, % at 5 µM;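 active = CYP2C19 inhibition above a set limit at 5 µM in the primary screen, cut at about 50% in these data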;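 note: plate controls were negative control wells for no effect and 2.5 mM tranylcypromine positive control for full effect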
Target sequence (P33261 whole entry, looked up): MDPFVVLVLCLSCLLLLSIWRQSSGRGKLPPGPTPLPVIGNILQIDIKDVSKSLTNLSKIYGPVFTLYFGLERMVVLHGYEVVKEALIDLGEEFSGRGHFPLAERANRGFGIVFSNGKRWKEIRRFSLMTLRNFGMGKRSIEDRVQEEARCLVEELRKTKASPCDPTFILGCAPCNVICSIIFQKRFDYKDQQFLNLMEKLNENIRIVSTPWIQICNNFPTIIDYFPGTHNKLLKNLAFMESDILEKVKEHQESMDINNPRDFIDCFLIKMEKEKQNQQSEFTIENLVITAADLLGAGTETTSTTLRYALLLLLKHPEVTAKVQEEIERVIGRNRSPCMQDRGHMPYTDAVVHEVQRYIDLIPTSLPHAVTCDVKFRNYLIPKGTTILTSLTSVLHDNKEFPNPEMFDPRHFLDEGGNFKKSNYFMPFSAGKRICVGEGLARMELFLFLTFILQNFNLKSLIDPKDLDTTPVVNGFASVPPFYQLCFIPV
CYP2C19 activ – human CYP2C19 activators, primary screen, biochemical, luminescence; 96,000 tested, under 10 active; activation factor at 5 µM; recombinant CYP2C19, luciferin-H EGE luminescence; active compounds read high; 0 = fully inhibited enzyme, 1 = untreated enzyme; AID 1025, 2008; Cytochrome P450 2C19 (Homo sapiens), P33261;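 active = activation factor of at least 2 at 5 µM in the primary screen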;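 note: 0 = wells with 2.5 mM tranylcypromine and 1 = vehicle-only wells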
CYP2C9 act – human CYP2C9 activators, primary screen, biochemical, luminescence | recombinant CYP2C9, luciferin-H conversion; active compounds read high; factor 1 = untreated enzyme, 0 = blocked | activation factor at 5 µM | hit rate 1.4% among 96,000;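 active = activation factor of 2 or more for CYP2C9 at a 5 µM dose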;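 note: 0 = sulfaphenazole-blocked wells and 1 = vehicle-only wells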
PostGolgi ctrl – growth inhibition of yeast control strain, primary screen, counter-screen for post-Golgi transport modulator project. AID 738, 2007. efflux-deficient yeast background strain, growth absorbance A615, 16 h. inhibition, % at 10 µM. hit rate 5% among 98,000
* hit, by the source's call; . = not tested or not shown. Cut-off read from the data, not from the text of the source, unless noted: active = inhibition above about 30%; inactive = the rest.

SMILES	PostGolgi yeast	CYP2C9 inh	CYP2C19 inhib	CYP2C19 activ	CYP2C9 act	PostGolgi ctrl
COc1ccc(-n2nccc2-c2nn(-c3cccc(OC)c3)c(=O)n(C)c2=O)cc1	10.9	61.7*	89.2*	0.1	0.4	3.4
CC1=CC(C)(C)N(S(=O)(=O)c2ccc(F)cc2)c2ccccc21	-1.2	46.1	58.3*	0.4	0.5	3.1
CN(c1ccccc1C(=O)N1CCc2ccccc2C1)S(C)(=O)=O	1.7	83.5*	93.2*	0.1	0.2	2.5
CCCCNC(=O)CC1Nc2ccccc2NC1=O (configuration not stated)	-0.2	-16.6	-17.8	1.2	1.2	8.0
Cc1ccc2c(c1)C(O)(c1c(C)[nH]c3ccccc13)C(=O)N2 (configuration not stated)	-5.1	59.6*	98.3*	0	0.4	9.6
Cc1cccc(N2CCN(C(=O)C3CCN(S(=O)(=O)c4cccc5nsnc45)CC3)CC2C)c1 (configuration not stated)	21.8	16.7	33.6	0.7	0.8	12.0
O=C(c1cc(-c2ccc(Cl)cc2)n(-c2cc(Cl)ccc2Cl)n1)N1CCOCC1	5.0	45.7	11.7	0.9	0.5	42.6*
CCN(CC)S(=O)(=O)c1cc(C(=O)Oc2cccc(-c3cnc4ccccc4n3)c2)ccc1Br	0.0	47.4	64.4*	0.4	0.5	0.1
CCOC(=O)c1cc2sc(C)cc2n1CC(=O)NCCc1ccccc1	2.9	45.6	99.9*	0	0.5	2.5
Cn1c(SCc2ccccc2)nnc1-c1cnccn1	-0.6	7.5	25.0	0.8	0.9	1.8
Cc1nc2cc(NC(=O)COc3ccc(C#N)cc3)ccc2n1-c1ccccc1	7.9	38.1	23.2	0.8	0.6	6.4
CCN1C(=O)C(O)(CC(=O)c2ccccn2)c2ccccc21 (configuration not stated)	-5.9	0.4	0.3	1	1	-2.5
O=C(NCCO)c1ccc2nc(-c3ccco3)c(-c3ccco3)nc2c1	-11.7	2.8	9.5	0.9	1	1.9
O=C(CN1C(=O)CCSc2ccccc21)Nc1cccc(F)c1	-8.0	66.7*	78.4*	0.2	0.3	3.8
Cn1nc(-c2ccc(Cl)cc2)nc2c(=O)n(C)c(=O)nc1-2	105.6*	92.9*	98.2*	0	0.1	107.4*
CCOC(=O)c1[nH]c(C)c(C(=O)OCc2c(C)noc2C)c1C	1.3	65.1*	33.2	0.7	0.3	19.2
COc1ccc(S(=O)(=O)N(C)CC(=O)NCCC2=CCCCC2)cc1OC	-10.1	-10.6	81.5*	0.2	1.1	2.0
CCOC(=O)N1CCC(c2cc(=O)n3[nH]c(C)c(-c4ccc(F)cc4)c3n2)CC1	3.2	68.5*	33.4	0.7	0.3	6.4
Cc1cc(C)c(OC2(c3ccccc3)OC(=O)c3ccccc32)c(C)c1 (configuration not stated)	-10.1	54.8*	53.8*	0.5	0.5	5.0
COc1ccccc1N1CCN(c2nc3ccccn3c(=O)c2C=O)CC1	-4.1	-30.1	70.9*	0.3	1.3	0.3
O=C(NCc1ccccc1)c1ccc2c(c1)C(=O)N(CC1CCCO1)C2=O (configuration not stated)	5.1	-8.8	11.9	0.9	1.1	9.3
CCOc1ccc(N(CC(=O)N2CC=C(c3ccccc3)CC2)S(=O)(=O)c2c(C)noc2C)cc1	-13.2	30.8	63.5*	0.4	0.7	1.5
CCc1cc(/C(Cc2csc(C)n2)=N/O)c(O)cc1O	-8.9	31.1	55.6*	0.4	0.7	11.7
COc1ccc(C(C)=O)cc1CSc1nnc(-c2ccccc2O)n1-c1ccccc1	3.8	53.3*	45.2	0.5	0.5	19.4
N#CC1=C(N)S[C@H](C(=O)C23CC4CC(CC(C4)C2)C3)[C@H]1c1ccncc1	-9.3	41.2	66.5*	0.3	0.6	5.3
SMILES	PostGolgi yeast	CYP2C9 inh	CYP2C19 inhib	CYP2C19 activ	CYP2C9 act	PostGolgi ctrl
Nc1nc2n(n1)C(c1ccc(Cl)cc1)CC(c1ccc(F)cc1)N2 (configuration not stated)	2.7	7.2	22.3	0.8	0.9	8.4
Cc1ccc(-c2nc3cccnc3s2)cc1NS(=O)(=O)c1ccc2c(c1)OCCO2	85.5*	73.8*	-13.5	1.1	0.3	97.7*
COc1ccc(CCNC(=O)CSc2ccc(-c3ccccc3)nn2)cc1OC	6.9	24.6	70.7*	0.3	0.8	2.0
CC1=NN2C(=N)/C(=C\c3ccc(SCc4ccccc4)o3)C(=O)N=C2S1	-2.5	47.1	3.9	1	0.5	5.0
COC(=O)CNC(=O)COC(=O)c1cc(Cl)cc(Cl)c1N	-3.0	.	.	.	.	12.2
CCCn1c(=O)c(C(=O)Nc2c(C)n(C)n(-c3ccccc3)c2=O)c(O)c2ccccc21	.	-1.6	-7.4	1.1	1	.
CC1CCC2(CC1)NC(=O)N(Cc1nc(-c3ccccc3)no1)C2=O (configuration not stated)	0.5	-1.9	33.3	0.7	1	0.6
O=C(Nc1ccc(N2CCN(C(=O)c3ccco3)CC2)cc1)C(c1ccccc1)c1ccccc1	-0.9	61.1*	86.0*	0.1	0.4	1.5
CCOC(=O)c1cc2sccc2n1CC(=O)Nc1ccc(OC)cc1	-2.7	12.0	33.9	0.7	0.9	9.8
N#Cc1cc2cc3c(cc2nc1N1CCOCC1)OCO3	-3.4	8.0	54.7*	0.5	0.9	4.3
CC(C)Cn1nc(NC(=O)C2CCCO2)c2cc3ccccc3nc21 (configuration not stated)	14.1	14.3	11.4	0.9	0.9	10.3
O=C(Nc1cccc2ccccc12)N1CCOCC1	-0.9	-1.1	-2.9	1	1	17.7
Cc1nn(-c2ccc(F)cc2)c2sc(C(=O)OC3CCOC3=O)cc12 (configuration not stated)	0.9	2.7	-5.2	1.1	1	-11.5
CCCC(O)(CCN(C)C)c1ccc(OC)cc1 (configuration not stated)	2.9	-1.8	1.7	1	1	6.2
O=C(Oc1ccc(/C=N/O)cc1)c1ccccc1	12.5	-1.6	13.0	0.9	1	30.5*
COc1ccccc1N(CC(=O)NC1CCCC1)C(=O)CCC(=O)Nc1cc(C)on1	16.8	65.2*	63.2*	0.4	0.3	2.8
CCOc1nc(-c2ccccc2O)nc2ccccc12	-1.1	-33.9	11.7	0.9	1.3	4.7
CCCc1cc2c(=O)c(-c3ccccn3)c(C)oc2cc1O	.	15.7	20.1	0.8	0.8	.
Cc1cccc2cc(C(c3nnnn3Cc3ccccc3)N3CCCc4ccccc43)c(=O)[nH]c12 (configuration not stated)	-15.8	5.4	-10.7	1.1	0.9	12.5
O=C(CSc1cn(CCNC(=O)c2cccs2)c2ccccc12)NCC1CCCO1 (configuration not stated)	-10.0	81.1*	34.4	0.7	0.2	17.9
